Unmarked numbers belong to inactive results.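 Rule for the calls: active = RAM network inhibition above 8.4% in each of two replicates, 3 SD over the compound average; inconclusive = above 8.4% inhibition in only one replicate; inactive = 8.4% inhibition or less in each replicate.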
Assay: RAM signaling pathway blockade in yeast – S. cerevisiae, Pdr1DBD-CYC8 efflux-inhibited sensitized strain, primary screen (AID 1298);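 note: 0% = DMSO untreated cells without growth and 100% = 10 µM 1-NA-PP1 full growth; higher means more yeast growth rescued from 5-FOA killing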
Conditions: S. cerevisiae cbk1-as DSE1-URA3 strain, 5-FOA growth OD615, 2 d; at 50 µM; stronger effect = higher value

| SMILES | RAM network inhibition [%] |
| --- | --- |
| COCCNC(=O)c1cc(-c2cccs2)on1 | 3.61 |
| CC(C)c1nnc(NC(=O)C2CCCCC2)s1 | -2.03 |
| Cc1nc2ccc(S(=O)(=O)NC(C(=O)Nc3nccs3)C(C)C)cc2s1 (stereo not given) | 1.91 |
| O=C(Cn1c(=O)[nH]c2ccsc2c1=O)NC1CCCCCC1 | 0.72 |
| CCCCN(C)Cc1c(O)ccc2c(-c3ccccc3)cc(=O)oc12 | 1.89 |
| O=C(CN1CCN(Cc2ccccc2F)C1=O)NCc1cccnc1 | 3.14 |
| O=c1c2ccccc2nc2n1CCN2 | -0.47 |
| O=C(CSc1nnc(Cn2c(=O)sc3ccccc32)n1-c1ccccc1)Nc1nccs1 | 2.05 |
| Cc1ccc(-n2nc(C)c3cc(C(=O)O)sc32)cc1 | -1.34 |
| CCOC(=O)c1oc2c(CN3CCN(C)CC3)c(O)ccc2c(=O)c1-c1ccccc1OC | 1.2 |
| CCCCn1c(NCc2ccccc2O)nc2ccccc21 | 3.36 |
| Cc1cc2ncc(-c3ccc(Cl)cc3)c(N)n2n1 | 1.2 |
| CC1(C(=O)NC2CCCCC2)CCC(=O)N1Cc1cccs1 (stereo not given) | 1.09 |
| CCc1cc(=O)n2[nH]c(C)c(-c3ccccc3OC)c2n1 | 1.78 |
| Cc1nnc(SCCn2c(N3CCC(Cc4ccccc4)CC3)nc3c2c(=O)[nH]c(=O)n3C)s1 | 5.98 |
| O=C(C1CCCN(S(=O)(=O)c2cccnc2)C1)N1CCn2c1nc1ccccc12 (stereo not given) | 1.55 |
| CCOC(=O)c1ccc(NC(=O)Cn2cc3c(n2)CCC(C)C3)cc1 (stereo not given) | 6.92 |
| Cc1cc(C)cc(N(CC(=O)Nc2cccc(C)n2)S(=O)(=O)c2c(C)noc2C)c1 | 5.69 |
| COc1ccc(-c2nnc(SCC(=O)N3CCOCC3)o2)cc1OC | 1.27 |
| Cc1c(C(=O)OCc2ccccc2)[nH]c2c1C(=O)CC(c1ccco1)C2 (stereo not given) | 1 |

| SMILES | RAM network inhibition [%] |
| --- | --- |
| CCCn1cc(SCC(N)=O)c2ccccc21 | 0.42 |
| CC1CCCCN1CCNC(=O)C1CCN(S(=O)(=O)c2cccc3cccnc23)CC1 (stereo not given) | 6.99 |
| Cc1onc(-c2ccccc2Cl)c1C(=O)N1CCc2ccccc21 | 7.99 |
| O=C(c1ccc(CNc2c(N3CCCC3)c(=O)c2=O)cc1)N1CCc2ccccc2C1 | 0.72 |
| Cc1cccc(-n2ncc3c(NCc4cccnc4)ncnc32)c1 | 2.13 |
| COc1cccc2cc(C(=O)OC3CCN(C)CC3)c(=O)oc12 | 2.9 |
| CCOc1ccccc1NC(=O)CC1Nc2cc(C)c(C)cc2NC1=O (stereo not given) | 5.85 |
| COC(=O)C(C)Sc1nnc2n(-c3cccc(C)c3)c(=O)c3c4c(sc3n12)CCCC4 (stereo not given) | 1.84 |
| Cc1c(NC(=O)C2CCCCN2S(=O)(=O)c2ccc(Cl)cc2)c(=O)n(-c2ccccc2)n1C (stereo not given) | -0.87 |
| CCC(=O)c1cc(F)c(N2CCN(C(=O)c3ccco3)CC2)cc1C | 0.21 |
| Cc1cccc(C2CC(c3ccccc3)Nc3nc(N)nn32)c1 (stereo not given) | 0.21 |
| Cc1ccc(C)c(NC(=O)CSc2nnc(-c3ccccc3)o2)c1 | 1.79 |
| CCCCN(CC)CCNC(=O)c1cc2c(C)nc3ccccc3c2o1 | 2.07 |
| O=C(Nc1ccccc1)C1=C(O)CC(c2ccoc2)CC1=Nc1ccccc1 (stereo not given) | 2.05 |
| COc1ccc(OCc2nc(C#N)c(N3CCN(c4ccc(OC)cc4)CC3)o2)cc1 | 9.16 |
| CCOc1cccc(OCCCCn2ccnc2)c1 | 1.84 |
| COc1ccc(OC)c(C2CC(=O)NC(SC)=C2C#N)c1 (stereo not given) | 2.19 |
| Cc1cc(NC(=O)c2cccc(S(=O)(=O)N3CC(c4ccccc4)CC3=O)c2)no1 (stereo not given) | 5.71 |
| O=C(Cn1nc(Cc2ccncc2)c2ccccc2c1=O)N1CCN(C(=O)c2ccco2)CC1 | 5.75 |
| COC(=O)c1sc(NC(=O)COc2ccccc2OC)nc1C | 9 |

— PubChem BioAssay
